Assay results reported in PubChem BioAssay (NCATS).
Results filed as inconclusive are left out. Active and inactive are the calls of the source. Calls come from the whole dose curve; as a rule, active = well fitted curve in the direction sought with a large enough effect; inconclusive = small, poorly fitted or top-dose-only effect, or another doubt; inactive = no such curve, though single readings can be large; an effect the other way counts as inactive or inconclusive. Numbered stars: 1 amine (or outer) side, 2 acyl side, 3 side chain; on linkers, the order of the positions; unused ones are H or OH. Bridge positions count the residues as written; N and C are the ends. Square brackets hold non-standard residues; d marks the D form. Peptide text beside a SMILES is read from it. ξ: configuration not given here. Phe(3R-OH) = O=C([C@@H](N[*:1])[C@H](O[*:3])c1ccccc1)[*:2]; NMeTrp(4-OMe) = CN[C@@H](Cc1c[nH]c2cccc(OC)c12)C(=O)O; X4 = O=C(C1CC2(c3ccc(O)cc3)c3ccccc3NC2N1[*:1])[*:2]; ξThr(3R)(O-yl) = C[C@@H](O[*:3])C(N[*:1])C(=O)[*:2]; NMeThr(3ξ) = CN[C@H](C(=O)O)C(C)O; ξW = NC(Cc1c[nH]c2ccccc12)C(=O)O; NMeL = CN[C@@H](CC(C)C)C(=O)O; NMeV = CN[C@H](C(=O)O)C(C)C; ξIle = CC[C@H](C)C(N)C(=O)O; ξY = NC(Cc1ccc(O)cc1)C(=O)O; ξV = CC(C)C(N)C(=O)O

Assays:
[1] = UWB1.289 Cancer Cell Toxicity qHTS against the NCATS CANVASS Library (AID 1347347); note: nearly all actives have a fitted effect of over 60% in size; for activity change, negative = cytotoxicity: series mostly up to about 38 µM; % is set by controls: 0 for no effect and ±100 for the full control effect
In short: (§1)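 Viability was assessed by adding CellTiter-Glo reagent to treated cultures and reading luminescence after 15min at room temperature. Treatment lasted 72 h at 37 degrees C/5% CO2, using an 11-point series on 1000 cells/well.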

[2] = SW1088 Cancer Cell Toxicity qHTS against the NCATS CANVASS Library (AID 1347350); note: nearly all actives have a fitted effect of over 75% in size; for activity change, negative = cytotoxicity: series mostly up to about 38 µM; % is set by controls: 0 for no effect and ±100 for the full control effect
In short: as §1

[3] = U-118MG Cancer Cell Toxicity qHTS against the NCATS CANVASS Library (AID 1347351)
In short: as §1

[4] = UWB1.289-WTBRCA1 Cancer Cell Toxicity qHTS against the NCATS CANVASS Library (AID 1347354)
In short: (§2)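 Cells at 1000/well were given compound 4 h after plating in an 11-point series. Viability was read by CellTiter-Glo luminescence after 72 h at 37 degrees C.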

[5] = HEK-293 Cancer Cell Toxicity qHTS against the NCATS CANVASS Library (AID 1347355); note: series mostly up to about 46 µM; nearly all actives have a fitted effect of over 65% in size
In short: as §2

[6] = tested on: NAD(P)H diaphorase (Clostridium kluyveri); test: Diaphorse counterscreen qHTS: Assay Interference Panel against the NCATS CANVASS Library (AID 1347362); note: 0% is about no effect
In short: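 Clostridium kluyveri diaphorase in PBS with 0.01% Tween-20 was preincubated 15 min at room temperature in the dark with compounds (11-point series). Resorufin fluorescence (ex 525/20, em 598/25) was read 5 min after adding resazurin/NADH.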

[7] = KB-8-5-11 Cancer Cell Toxicity qHTS against the NCATS CANVASS Library (AID 1347364); note: nearly all actives have a fitted effect of over 75% in size
In short: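 KB-8-5-11 cells, 500/well in DMEM + 10% FBS, given compounds in an 11-point series. Incubated 72 h at 37 °C. Viability by CellTiter-Glo luminescence. Confirmation also run with 1 uM tariquidar.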

[8] = qHTS for ATAD5 Antagonist screened against the NCATS CANVASS Library (AID 1347370);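 note: HEK293T cells carrying an ATAD5 luciferase reporter co-treated with 10 µM 5-fluorouridine; series mostly up to about 46 µM; % is set by controls: 0 for no effect and ±100 for the full control effect; nearly all actives have a fitted effect of over 65% in size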
In short: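 HEK293T cells with stably integrated ATAD5-luciferase reporter, 2000/well, 5 h attachment; compounds plus 10 µM 5-fluorouridine, 16 h at 37 °C. Luciferase luminescence read, with CellTiter-Fluor viability read first.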

[9] = molecular target: Nuclear receptor subfamily 1 group I member 3 (Homo sapiens) (UniProt Q14994); test: qHTS for Constitutive Androstane Receptor (CAR) Antagonist screened against the NCATS CANVASS Library (AID 1347372);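 note: cells stimulated with 50 nM CITCO agonist so inhibition reflects antagonism; series mostly up to about 46 µM; % is set by controls: 0 for no effect and ±100 for the full control effect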
In short: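 HepG2 cells stably carrying hCAR and a CYP2B6-2.2kb luciferase reporter were exposed to compounds plus 50 nM CITCO for 24hr at 37C. CAR activity was read by ONE-Glo luminescence, with viability measured first by CellTiter-Fluor.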

[10] = molecular target: Nuclear receptor subfamily 1 group I member 3 (Homo sapiens) (UniProt Q14994); test: qHTS for Constitutive Androstane Receptor (CAR) Agonist screened against the NCATS CANVASS Library (AID 1347373);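 note: every well also contained 1.5 µM PK11195 alongside the test compound; 0% is about no effect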
In short: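 HepG2 cells stably carrying hCAR and a CYP2B6-2.2kb luciferase reporter, treated 24hr at 37C with compounds plus 1.5uM PK11195; activation by ONE-Glo luminescence, viability by CellTiter-Fluor.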

[11] = qHTS for Hypoxia signaling pathway (HIF-1) agonists against the NCATS CANVASS Library (AID 1347375); note: 0% is about no effect
In short: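 HRE-bla ME-180 cells (0.5% dialyzed FBS) were pre-incubated 5 hrs at 37C, then exposed to compounds in an 11-point series for 17 hrs. Read-out was CCF4-AM beta-lactamase FRET (460/530 nm emissions), with CellTiter-Glo viability in the same wells.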

[12] = 10-beta competent E. coli microbial cell viability qHTS against the NCATS CANVASS Library (AID 1347376); note: series mostly up to about 46 µM; 0% is about no effect
In short: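 10-beta competent E. coli (0.2 OD) were exposed overnight at 37C to compounds in an 11-point series. Viability was read as ATP-dependent BacTiter-Glo luminescence after 20 min at room temperature.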

[13] = DH5-alpha competent E. coli microbial cell viability qHTS against the NCATS CANVASS Library (AID 1347377); details: outcome: dose series up to 46.1 µM unless noted
In short: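 DH5-alpha E. coli suspension was exposed to an 11-point compound series overnight at 37 °C. Viable cells quantified by ATP luminescence (BacTiter-Glo) after 20 min at room temperature.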

[14] = Cytotoxicity qHTS for assessment of Hepg2 cells membrane integrity screened against the NCATS CANVASS Library (AID 1347387)
In short: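 HepG2 cells (2000/well) attached overnight, then exposed 5 hr at 37C to compounds in an 11-point series (0.59 nM - 46 uM final). LDH release from damaged membranes read fluorometrically (CytoTox-ONE; 560/590 nm) after 10 min at room temperature.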

[15] = qHTS for Activators of p53 Stress Response Pathway screened against the NCATS CANVASS Library (AID 1347388); note: 0% is about no effect
In short: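 p53RE-bla HCT-116 cells (4000/well) were plated 5 h at 37C, exposed to compounds for 16 h at 37C over an 11-point concentration series, then loaded with CCF4 for 2 h at room temperature; 460/530 nm emission ratio read.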

[16] = qHTS assay for small molecule disruptors of mitochondrial membrane potential screened against the NCATS CANVASS Library (AID 1347389); note: series mostly up to about 46 µM; % is set by controls: 0 for no effect and ±100 for the full control effect; nearly all actives have a fitted effect of over 60% in size
In short: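 HepG2 cells (2,000/well) plated overnight, then exposed to compounds in 11-point qHTS series for 1 h at 37C before 30 min Mito-MPS dye; depolarization read as fall in red aggregate (590 nm) to green monomer (535 nm) fluorescence.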

[17] = qHTS for activators of dead-cell proteases activity screened against the NCATS CANVASS Library (AID 1347392);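 note: luminescence from protease leaking out of membrane-damaged cells cleaving impermeant substrate; 0% is about no effect; rising signal means more cytotoxicity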
In short: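 HepG2 cells (2000/well) attached 18 h at 37C, then exposed 5 h to compounds (11-point qHTS). Dead-cell protease activity read as luminescence from cell-impermeant AAF-aminoluciferin substrate after 15 min at room temperature.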

[18] = Vero-766 cells viability qHTS against the NCATS CANVASS Library: Counterscreen for Zika virus inhibition assay (AID 1347394); note: series mostly up to about 46 µM; % is set by controls: 0 for no effect and ±100 for the full control effect; nearly all actives have a fitted effect of over 60% in size
In short: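 CellTiter-Glo luminescence, lower signal indicating cytotoxicity. Vero 766 cells without Zika virus, 1000 cells/well, plated overnight, then treated 72 h at 37C across an 11-point series.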

[19] = qHTS for inhibitors of Wild type Zika virus screened against the NCATS CANVASS Library (AID 1347396);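 note: ATP luminescence of surviving cells so rescue from viral cell killing; series mostly up to about 46 µM; % is set by controls: 0 for no effect and ±100 for the full control effect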
In short: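 Luminescent CellTiter Glo read-out of virus-induced cytotoxicity, 72 h post-infection, in Vero 766 cells. Compounds were tested at 11 concentrations; uninfected, vehicle-treated wells defined 100% inhibition.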

[20] = Viability qHTS for inhibitors of the SERCaMP assay screened against the NCATS CANVASS Library (AID 1347400); note: series mostly up to about 92 µM; % is set by controls: 0 for no effect and ±100 for the full control effect; nearly all actives have a fitted effect of over 70% in size
In short: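 SH-SY5Y-GLuc SERCaMP MJH297-derived cells, 1000/well, plated 4 h, then exposed to compounds in an 11-point qHTS series for 48 h at 37C. Viability read as CellTiter-Glo luminescence.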

Nuclear receptor subfamily 1 group I member 3 (Homo sapiens), sequence (Q14994 whole entry, looked up): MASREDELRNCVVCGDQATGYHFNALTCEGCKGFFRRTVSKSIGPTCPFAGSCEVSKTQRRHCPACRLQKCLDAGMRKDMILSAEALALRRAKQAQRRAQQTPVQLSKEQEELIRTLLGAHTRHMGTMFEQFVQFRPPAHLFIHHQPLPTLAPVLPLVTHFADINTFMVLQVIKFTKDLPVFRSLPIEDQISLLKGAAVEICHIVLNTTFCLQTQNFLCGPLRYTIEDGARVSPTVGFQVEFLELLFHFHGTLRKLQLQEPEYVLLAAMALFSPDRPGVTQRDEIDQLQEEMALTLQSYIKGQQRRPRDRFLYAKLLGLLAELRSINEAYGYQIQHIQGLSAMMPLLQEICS

CC[C@H](C)[C@H](NC(=O)C(Cc1ccc(O)cc1)NC(=O)C(Cc1c[nH]c2ccccc12)NC(=O)[C@H](C)N)C(=O)N1C(C(=O)NC(Cc2ccc(O)cc2)C(=O)O)CC2(c3ccc(O)cc3)c3ccccc3NC12 (stereo partly drawn) (H-A[ξW][ξY]I[X4][ξY]-OH)
inactive: Potency [1] | Potency [2] | Potency [3] | Potency [4] | Potency [5] | Potency [6] | Potency [7] | Potency [8] | Potency [9] | outcome [10] | Potency [11] | outcome [12] | outcome [13] | outcome [14] | Potency [15] | Potency [16] | Potency [17] | Potency [18] | Potency [19] | Potency [20]

C=C1/C=C\C(CCC)=C\c2csc(n2)C(C)NC(=O)C[C@@]2(CC(=O)O)CCC(=C)[C@H](C1)S2 (stereo partly drawn)
inactive: Potency [1] | Potency [2] | Potency [3] | Potency [4] | Potency [5] | Potency [6] | Potency [7] | Potency [8] | Potency [9] | outcome [10] | Potency [11] | outcome [12] | outcome [13] | outcome [14] | Potency [15] | Potency [16] | Potency [17] | Potency [18] | Potency [19] | Potency [20]

CC[C@H](C)C(NC(=O)[C@@H](NC)C(C)C)C(=O)NC1C(=O)N(C)[C@@H](C(C)O)C(=O)N[C@@H](C(C)C)C(=O)N(C)[C@@H](CC(C)C)C(=O)NC(C(C)C)C(=O)N(C)[C@@H](C(C)C)C(=O)N(C)[C@@H](Cc2c[nH]c3cccc(OC)c23)C(=O)N[C@@H](C(C)C)C(=O)N[C@@H]([C@H](O)c2ccccc2)C(=O)N[C@@H](C(C)C)C(=O)O[C@@H]1C (stereo partly drawn) (H-[NMeV][ξIle][ξThr(3R)(O-yl)][NMeThr(3ξ)]V[NMeL][ξV][NMeV][NMeTrp(4-OMe)]V[Phe(3R-OH)]V; ester 3-C)
inactive: Potency [1] | Potency [2] | Potency [3] | Potency [4] | Potency [5] | Potency [6] | Potency [7] | Potency [8] | outcome [10] | Potency [11] | outcome [13] | outcome [14] | Potency [15] | Potency [16] | Potency [17] | Potency [18] | Potency [19] | Potency [20]

CO[C@@H]1[C@H](O)[C@@H](C)O[C@@H](OC[C@@H]2C(C)OC(=O)/C=C/[C@H](C)C(O[C@@H]3O[C@H](C)CC4(OC(=O)O[C@@H]4C)C3O)[C@@H](C)CC(C)C(=O)CC[C@H]3OC23)[C@@H]1OC (stereo partly drawn)
inactive: Potency [1] | Potency [2] | Potency [3] | Potency [4] | Potency [5] | Potency [6] | Potency [7] | Potency [9] | outcome [10] | Potency [11] | outcome [12] | outcome [13] | outcome [14] | Potency [15] | Potency [16] | Potency [17] | Potency [18] | Potency [19] | Potency [20]

C=C1C[C@@]23C=CC(=O)[C@@](C)(CCC(=O)Nc4c(OC5O[C@H](CO)[C@@H](O)[C@H](O)[C@H]5O)ccc(C(=O)O)c4O)C2C[C@@H]1CC3 (stereo partly drawn)
inactive: Potency [1] | Potency [2] | Potency [3] | Potency [4] | Potency [5] | Potency [6] | Potency [7] | Potency [8] | Potency [9] | outcome [10] | Potency [11] | outcome [12] | outcome [14] | Potency [15] | Potency [16] | Potency [17] | Potency [18] | Potency [19]

C[C@@H]1C(=O)[C@]23CC[C@H]1C[C@]21O[C@H]2C(C)(C)C=CC(=O)[C@]23COC1=O
inactive: Potency [1] | Potency [2] | Potency [3] | Potency [4] | Potency [5] | Potency [6] | Potency [7] | Potency [8] | Potency [9] | outcome [10] | Potency [11] | outcome [12] | outcome [13] | outcome [14] | Potency [15] | Potency [16] | Potency [17] | Potency [18] | Potency [19] | Potency [20]

COc1ccc2oc3c(OC)c(OC)c(OC)c(OC)c3c(=O)c2c1
inactive: activity change, negative = cytotoxicity [1] -4.07% [at 7.64 µM] | activity change, negative = cytotoxicity [2] 3.04% [at 7.64 µM] | activity change, negative = cytotoxicity [3] 3.45% [at 7.64 µM] | activity change, negative = cytotoxicity [4] 9.39% [at 7.64 µM] | activity change, negative = cytotoxicity [5] -6.97% [at 9.19 µM] | activity change, negative = inhibition [6] -18.3% [at 11.5 µM] | activity change, negative = inhibition [8] -20.5% [at 9.19 µM] | activity change, negative = inhibition [9] 22.2% [at 9.19 µM] | activation [10] 7.45% [at 9.19 µM] | activation [11] 1.59% [at 7.64 µM] | activity change, negative = cytotoxic [12] -7.99% [at 9.19 µM] | outcome [13] inactive [at 9.19 µM] | cytotoxicity (LDH release) [14] -0.617 [at 9.19 µM] | activation [15] -1.1% [at 9.19 µM] | activation (cytotoxicity) [17] -1.14% [at 9.19 µM] | activity change, negative = cytotoxic [18] -1.29% [at 9.19 µM] | activity change, negative = antiviral [19] -12.7% [at 9.14 µM] | activity change, negative = cytotoxicity [20] -11.8% [at 18.4 µM]

C[C@@H]1O[C@H](c2c(O)cc(O)c3c(=O)cc(-c4ccc(O)cc4)oc23)[C@H](O)[C@H](O)[C@H]1O
inactive: Potency [1] | Potency [2] | Potency [3] | Potency [4] | Potency [5] | Potency [6] | Potency [7] | Potency [8] | Potency [9] | outcome [10] | Potency [11] | outcome [12] | outcome [13] | outcome [14] | Potency [15] | Potency [16] | Potency [17] | Potency [18] | Potency [19] | Potency [20]

C=C[C@@]1(C)CC[C@@H]([C@H](C)C(=O)/C=C/C(C)C)O1
inactive: Potency [1] | Potency [2] | Potency [3] | Potency [4] | Potency [5] | Potency [6] | Potency [7] | Potency [8] | Potency [9] | outcome [10] | Potency [11] | outcome [12] | outcome [13] | outcome [14] | Potency [15] | Potency [16] | Potency [17] | Potency [18] | Potency [19] | Potency [20]
